# About 2,000 (36%) of roughly 5,500 compounds were called active. Inconclusive results (about 18%) are left out. The list shows a part of the results. A number with no mark means an inactive call. Rule as the data show it: active = normalized growth mostly below about 0.91 (no sharp cut-off); inconclusive = no clear call, values can overlap the other calls; inactive = mostly above about 0.92.
# Assay: chemical genetic growth profiling, strain panel (AID 1159580);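 also: tested at 20 µM; growth read once vehicle control cultures reached saturation at 30 °C; 1 = growth at the plate median or of vehicle wells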
# Conditions: growth OD
# [1] = S. cerevisiae deletion strains, locus YAL013W, strain DEP1, stronger effect = lower value
# [2] = S. cerevisiae deletion strains, locus YBR229C, strain ROT2, stronger effect = lower value
# [3] = S. cerevisiae deletion strains, locus YDL101C, strain DUN1, stronger effect = lower value
# [4] = S. cerevisiae deletion strains, locus YDL134C, strain PPH21, stronger effect = lower value
# [5] = S. cerevisiae deletion strains, locus YDR150W, strain NUM1, stronger effect = lower value
# [6] = S. cerevisiae deletion strains, locus YEL061C, strain CIN8, stronger effect = lower value
# [7] = S. cerevisiae deletion strains, locus YGR078C, strain PAC10, stronger effect = lower value
# [8] = S. cerevisiae deletion strains, locus YHR030C, strain SLT2, stronger effect = lower value
# [9] = S. cerevisiae deletion strains, locus YJR043C, strain POL32, stronger effect = lower value
# [10] = S. cerevisiae deletion strains, locus YJR075W, strain HOC1, stronger effect = lower value
# [11] = S. cerevisiae deletion strains, locus YLR039C, strain RIC1, stronger effect = lower value
# [12] = S. cerevisiae deletion strains, locus YLR262C, strain YPT6, stronger effect = lower value
# [13] = S. cerevisiae deletion strains, locus YMR263W, strain SAP30, stronger effect = lower value
# [14] = S. cerevisiae deletion strains, locus YMR307W, strain GAS1, stronger effect = lower value
# [15] = S. cerevisiae deletion strains, locus YNL153C, strain GIM3, stronger effect = lower value
# [16] = S. cerevisiae deletion strains, locus YNL322C, strain KRE1, stronger effect = lower value
# [17] = S. cerevisiae deletion strains, locus YPL055C, strain LGE1, stronger effect = lower value
# [18] = S. cerevisiae deletion strains, locus YPL241C, strain CIN2, stronger effect = lower value
structure (smiles),measurement,setting,value
COc1cc(C2Nc3cccc4cccc(c34)N2)cc(OC)c1OC,normalized growth,[1],0.962
same,normalized growth,[2],1.01
same,normalized growth,"S. cerevisiae deletion strains, locus YCL061C, strain MRC1, stronger effect = lower value",1.02
same,normalized growth,[3],1.05
same,normalized growth,[4],0.985
same,normalized growth,[5],1.04
same,normalized growth,[6],0.925
same,normalized growth,[7],1.02
same,normalized growth,[8],0.729
same,normalized growth,"S. cerevisiae deletion strains, locus YHR087W, strain rtc3, stronger effect = lower value",1.01
same,normalized growth,"S. cerevisiae deletion strains, locus YJL187C, strain SWE1, stronger effect = lower value",0.992
same,normalized growth,[9],1.01
same,normalized growth,[10],1.07
same,normalized growth,[11],0.751 (active)
same,normalized growth,"S. cerevisiae deletion strains, locus YLR058C, strain SHM2 (second series), stronger effect = lower value",1
same,normalized growth,"S. cerevisiae deletion strains, locus YLR085C, strain ARP6, stronger effect = lower value",0.881
same,normalized growth,[12],0.808 (active)
same,normalized growth,"S. cerevisiae deletion strains, locus YML094W, strain GIM5, stronger effect = lower value",0.883
same,normalized growth,"S. cerevisiae deletion strains, locus YMR219W, strain ESC1, stronger effect = lower value",1
same,normalized growth,[13],0.996
same,normalized growth,[14],0.661 (active)
same,normalized growth,[15],1.02
same,normalized growth,"S. cerevisiae deletion strains, locus YNL298W, strain CLA4 (second series), stronger effect = lower value",0.877
same,normalized growth,[16],1
same,normalized growth,"S. cerevisiae deletion strains, locus YNR030W, strain Alg12, stronger effect = lower value",0.736 (active)
same,normalized growth,[17],0.945
same,normalized growth,[18],0.403 (active)
same,normalized growth,"S. cerevisiae deletion strains, locus YPR135W, strain CTF4, stronger effect = lower value",0.952
COc1cc2cccc(OC)c(=O)c2c(OC)c1OC,normalized growth,[1],1.01
same,normalized growth,"S. cerevisiae deletion strains, locus YBR021W, strain FUR4, stronger effect = lower value",0.994
same,normalized growth,[2],1.01
same,normalized growth,"S. cerevisiae deletion strains, locus YCL029C, strain bik1, stronger effect = lower value",1.02
same,normalized growth,"S. cerevisiae deletion strains, locus YDL035C, strain GPR1, stronger effect = lower value",1.02
same,normalized growth,"S. cerevisiae deletion strains, locus YDL074C, strain BRE1, stronger effect = lower value",1
same,normalized growth,[3],1.01
same,normalized growth,[4],1.01
same,normalized growth,"S. cerevisiae deletion strains, locus YDL185W, strain tfp1, stronger effect = lower value",1.01
same,normalized growth,"S. cerevisiae deletion strains, locus YDL192W, strain arf1, stronger effect = lower value",1.03
same,normalized growth,"S. cerevisiae deletion strains, locus YDR101C, strain arx1, stronger effect = lower value",0.991
same,normalized growth,[5],1.02
same,normalized growth,"S. cerevisiae deletion strains, locus YDR162C, strain NBP2, stronger effect = lower value",1.02
same,normalized growth,"S. cerevisiae deletion strains, locus YDR318W, strain mcm21, stronger effect = lower value",1.03
same,normalized growth,"S. cerevisiae deletion strains, locus YDR388W, stronger effect = lower value",1.01
same,normalized growth,"S. cerevisiae deletion strains, locus YDR502C, strain sam2, stronger effect = lower value",0.989
same,normalized growth,[6],1.01
same,normalized growth,"S. cerevisiae deletion strains, locus YER110C, stronger effect = lower value",1.02
same,normalized growth,"S. cerevisiae deletion strains, locus YER155C, strain BEM2, stronger effect = lower value",1
same,normalized growth,"S. cerevisiae deletion strains, locus YER167W, strain BCK2, stronger effect = lower value",1.03
same,normalized growth,"S. cerevisiae deletion strains, locus YGL078C, strain dbp3, stronger effect = lower value",1
same,normalized growth,"S. cerevisiae deletion strains, locus YGL086W, strain mad1, stronger effect = lower value",1.03
same,normalized growth,"S. cerevisiae deletion strains, locus YGL248W, strain PDE1, stronger effect = lower value",1.01
same,normalized growth,[7],0.998
same,normalized growth,"S. cerevisiae deletion strains, locus YGR135W, strain pre9, stronger effect = lower value",0.982
same,normalized growth,"S. cerevisiae deletion strains, locus YGR229C, strain SMI1, stronger effect = lower value",0.994
same,normalized growth,"S. cerevisiae deletion strains, locus YGR252W, strain gcn5, stronger effect = lower value",0.988
same,normalized growth,[8],1.01
same,normalized growth,"S. cerevisiae deletion strains, locus YHR079C, strain IRE1 (second series), stronger effect = lower value",1
same,normalized growth,"S. cerevisiae deletion strains, locus YHR094C, strain hxt1, stronger effect = lower value",1.01
same,normalized growth,"S. cerevisiae deletion strains, locus YHR129C, strain ARP1, stronger effect = lower value",1
same,normalized growth,"S. cerevisiae deletion strains, locus YHR200W, strain rpn10, stronger effect = lower value",1.01
same,normalized growth,"S. cerevisiae deletion strains, locus YIL066C, strain RNR3, stronger effect = lower value",1.02
same,normalized growth,"S. cerevisiae deletion strains, locus YIL073C, strain SPO22, stronger effect = lower value",1.06
same,normalized growth,"S. cerevisiae deletion strains, locus YIL125W, strain kgd1, stronger effect = lower value",1.02
same,normalized growth,"S. cerevisiae deletion strains, locus YIR030C, strain dcg1, stronger effect = lower value",1.01
same,normalized growth,"S. cerevisiae deletion strains, locus YJL095W, strain BCK1, stronger effect = lower value",1
same,normalized growth,"S. cerevisiae deletion strains, locus YJL134W, strain LCB3, stronger effect = lower value",1.01
same,normalized growth,"S. cerevisiae deletion strains, locus YJL168C, strain set2, stronger effect = lower value",1.01
same,normalized growth,"S. cerevisiae deletion strains, locus YJL187C, strain SWE1 (second series), stronger effect = lower value",0.996
same,normalized growth,[9],0.999
same,normalized growth,[10],1
same,normalized growth,"S. cerevisiae deletion strains, locus YKL009W, strain mrt4, stronger effect = lower value",1.03
same,normalized growth,"S. cerevisiae deletion strains, locus YKL068W, stronger effect = lower value",1.01
same,normalized growth,"S. cerevisiae deletion strains, locus YKL085W, strain MDH1 (second series), stronger effect = lower value",1.02
same,normalized growth,"S. cerevisiae deletion strains, locus YKL085W, strain MDH1, stronger effect = lower value",1.02
same,normalized growth,"S. cerevisiae deletion strains, locus YKL190W, strain CNB1, stronger effect = lower value",1.01
same,normalized growth,"S. cerevisiae deletion strains, locus YKR001C, strain vps1, stronger effect = lower value",1.01
same,normalized growth,[11],1.09
same,normalized growth,"S. cerevisiae deletion strains, locus YLR058C, strain SHM2, stronger effect = lower value",1.01
same,normalized growth,"S. cerevisiae deletion strains, locus YLR102C, strain apc9, stronger effect = lower value",1.01
same,normalized growth,[12],1.09
same,normalized growth,"S. cerevisiae deletion strains, locus YLR268W, strain sec22, stronger effect = lower value",0.99
same,normalized growth,"S. cerevisiae deletion strains, locus YLR330W, strain CHS5, stronger effect = lower value",1.01
same,normalized growth,"S. cerevisiae deletion strains, locus YLR342W, strain FKS1 (second series), stronger effect = lower value",1.05
same,normalized growth,"S. cerevisiae deletion strains, locus YLR371W, strain rom2, stronger effect = lower value",1.01
same,normalized growth,"S. cerevisiae deletion strains, locus YLR418C, strain cdc73, stronger effect = lower value",0.945
same,normalized growth,"S. cerevisiae deletion strains, locus YML016C, strain PPZ1, stronger effect = lower value",1.01
same,normalized growth,"S. cerevisiae deletion strains, locus YML032C, strain rad52, stronger effect = lower value",1.03
same,normalized growth,"S. cerevisiae deletion strains, locus YML124C, strain tub3, stronger effect = lower value",1.01
same,normalized growth,"S. cerevisiae deletion strains, locus YMR078C, strain ctf18, stronger effect = lower value",1.02
same,normalized growth,"S. cerevisiae deletion strains, locus YMR223W, strain ubp8, stronger effect = lower value",1.01
same,normalized growth,[13],0.996
same,normalized growth,[14],0.966
same,normalized growth,"S. cerevisiae deletion strains, locus YNL067W, strain RPL9B, stronger effect = lower value",0.992
same,normalized growth,"S. cerevisiae deletion strains, locus YNL128W, strain TEP1, stronger effect = lower value",1
same,normalized growth,[15],0.977
same,normalized growth,"S. cerevisiae deletion strains, locus YNL233W, strain BNI4, stronger effect = lower value",0.977
same,normalized growth,"S. cerevisiae deletion strains, locus YNL250W, strain rad50, stronger effect = lower value",1.01
same,normalized growth,"S. cerevisiae deletion strains, locus YNL271C, strain bni1, stronger effect = lower value",1.01
same,normalized growth,"S. cerevisiae deletion strains, locus YNL298W, strain CLA4, stronger effect = lower value",1.02
same,normalized growth,"S. cerevisiae deletion strains, locus YNL307C, strain MCK1, stronger effect = lower value",1.03
same,normalized growth,[16],1.02
same,normalized growth,"S. cerevisiae deletion strains, locus YNR052C, strain pop2, stronger effect = lower value",1.01
same,normalized growth,"S. cerevisiae deletion strains, locus YOL006C, strain TOP1, stronger effect = lower value",1.01
same,normalized growth,"S. cerevisiae deletion strains, locus YOL012C, strain htz1",0.97
same,normalized growth,"S. cerevisiae deletion strains, locus YOL147C, strain pex11, stronger effect = lower value",1.01
same,normalized growth,"S. cerevisiae deletion strains, locus YOR061W, strain CKA2, stronger effect = lower value",1.02
same,normalized growth,"S. cerevisiae deletion strains, locus YOR069W, strain VPS5, stronger effect = lower value",1.01
same,normalized growth,"S. cerevisiae deletion strains, locus YOR136W, strain idh2, stronger effect = lower value",1.02
same,normalized growth,"S. cerevisiae deletion strains, locus YOR144C, strain elg1, stronger effect = lower value",1.01
same,normalized growth,"S. cerevisiae deletion strains, locus YOR184W, strain ser1, stronger effect = lower value",1.04
same,normalized growth,"S. cerevisiae deletion strains, locus YOR316C, strain cot1, stronger effect = lower value",1.01
same,normalized growth,[17],0.984
same,normalized growth,[18],1.01
same,normalized growth,"S. cerevisiae deletion strains, locus YPR119W, strain clb2, stronger effect = lower value",1.01
same,normalized growth,"S. cerevisiae deletion strains, locus YPR141C, strain kar3, stronger effect = lower value",1.03
same,normalized growth,"S. cerevisiae deletion strains, locus YPR163C, strain tif3, stronger effect = lower value",1.01
same,normalized growth,"S. cerevisiae deletion strains, locus YPR167C, strain met16, stronger effect = lower value",1.01
same,normalized growth,"S. cerevisiae deletion strains, strain wtn01, stronger effect = lower value",0.992
same,normalized growth,"S. cerevisiae strains, strain wild type, stronger effect = lower value",1.01
